The nature of assay [1]: antimalarial activity against Dd2 strain (AID 2302;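 active means growth inhibition above 50% at the single 2 µM test dose, taken to imply half-maximal potency below 2 µM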;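 further: 0% = DMSO untreated growth and 100% = chloroquine plus artemisinin killed control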). As to conditions: P. falciparum Dd2 in RBCs, LDH growth readout, 72 h; at 2 µM; active compounds read high.
Assay [2] can be described thus: human hepatoma cell viability loss – ATP luminescence, cytotoxicity control for P. falciparum antimalarial project, primary screen (AID 2303;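 active means inhibition above 50%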;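 further: 0% = DMSO wells and 100% = digitonin-killed cells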). As to conditions: HepG2 viability, 24-48 h, at 10 µM, active compounds read high.
The target of assay [3] is L-lactate dehydrogenase (Plasmodium falciparum (isolate CDC / Honduras)) (UniProt Q27743). The assay can be described thus: PfLDH activity inhibition – cell lysate, 3D7 strain, counter-screen for P. falciparum growth inhibition project (AID 2304).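 Further: 0% = vehicle and 100% = reference inhibitor.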 As to conditions: P. falciparum 3D7 crude extract, LDH APAD/NBT absorbance; at 2 µM; active compounds read high.
Sequence of L-lactate dehydrogenase (Plasmodium falciparum (isolate CDC / Honduras)) (Q27743 whole entry, looked up): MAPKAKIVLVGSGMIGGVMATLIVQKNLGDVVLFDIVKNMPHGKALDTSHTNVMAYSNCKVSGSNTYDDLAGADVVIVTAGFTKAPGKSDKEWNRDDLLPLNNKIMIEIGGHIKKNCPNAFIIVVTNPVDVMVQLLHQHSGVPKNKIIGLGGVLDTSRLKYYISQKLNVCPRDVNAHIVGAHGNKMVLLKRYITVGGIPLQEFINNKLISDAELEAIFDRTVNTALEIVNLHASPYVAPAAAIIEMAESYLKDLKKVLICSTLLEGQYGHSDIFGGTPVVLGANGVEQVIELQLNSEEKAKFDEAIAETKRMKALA
Assay [4] is described as follows: inhibition of 3D7 malaria parasite growth – strain 3D7 (AID 2306).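 Further: 0% = DMSO wells and 100% = chloroquine plus artemisinin control wells.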 As to conditions: P. falciparum 3D7 erythrocytic growth, LDH absorbance, 72 h; at 2 µM; active compounds read high.
For assay [5], the target named is Calcium-dependent protein kinase 1 (Plasmodium falciparum (isolate 3D7)) (UniProt P62344). In words: PfCDPK1 kinase inhibitors, biochemical, TCAMS library (AID 1159585; cut-off not given, nearly all actives have IC50 up to about 0.98 µM;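 further: inhibitors leave more ATP so luminescence rises with inhibition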). Particulars: recombinant PfCDPK1, Kinase-Glo ATP depletion luminescence.
Sequence of Calcium-dependent protein kinase 1 (Plasmodium falciparum (isolate 3D7)) (P62344 whole entry, looked up): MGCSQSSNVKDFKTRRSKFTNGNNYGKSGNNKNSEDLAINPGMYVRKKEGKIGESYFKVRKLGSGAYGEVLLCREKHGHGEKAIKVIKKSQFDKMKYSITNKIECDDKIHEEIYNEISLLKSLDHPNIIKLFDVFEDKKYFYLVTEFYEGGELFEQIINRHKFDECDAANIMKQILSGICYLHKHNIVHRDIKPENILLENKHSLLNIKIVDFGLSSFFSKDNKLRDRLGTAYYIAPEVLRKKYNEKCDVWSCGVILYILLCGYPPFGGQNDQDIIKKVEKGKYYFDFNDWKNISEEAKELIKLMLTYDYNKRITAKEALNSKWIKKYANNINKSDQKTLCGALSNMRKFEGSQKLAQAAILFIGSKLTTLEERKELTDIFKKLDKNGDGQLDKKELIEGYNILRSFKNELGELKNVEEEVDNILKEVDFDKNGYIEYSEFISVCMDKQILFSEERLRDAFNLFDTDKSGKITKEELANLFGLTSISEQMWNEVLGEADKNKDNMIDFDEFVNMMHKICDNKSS
The target in assay [6] is Plasmodium falciparum protein kinase 6 (PK6, PF3D7_1337100) (UniProt Q8IDW1). In words: PfPK6 kinase inhibitors, biochemical, TCAMS library (AID 1159586). As to conditions: recombinant PfPK6, Kinase-Glo ATP depletion luminescence.
Sequence of Plasmodium falciparum protein kinase 6 (PK6, PF3D7_1337100) (Q8IDW1 1-305): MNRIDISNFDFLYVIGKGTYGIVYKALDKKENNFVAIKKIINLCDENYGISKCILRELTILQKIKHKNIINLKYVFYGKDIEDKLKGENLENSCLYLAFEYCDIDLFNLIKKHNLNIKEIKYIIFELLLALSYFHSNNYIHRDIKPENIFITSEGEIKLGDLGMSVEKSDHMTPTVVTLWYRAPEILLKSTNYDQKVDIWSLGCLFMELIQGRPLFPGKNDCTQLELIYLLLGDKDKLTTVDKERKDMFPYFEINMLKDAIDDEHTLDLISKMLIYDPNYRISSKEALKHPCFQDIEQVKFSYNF
Assay [7] has as its target Protein kinase 7 (PK7), Plasmodium falciparum 3D7 (PF3D7_0213400) (UniProt Q7YTF7). In words: inhibition of Plasmodium PK7 catalytic activity – biochemical, TCAMS antimalarial set, Kinase-Glo luminescence (AID 1159587). As to conditions: recombinant PfPK7, Kinase-Glo ATP depletion luminescence. On the technique in general: Kinase-Glo measures the ATP left after a reaction by luminescence.

The target in assay [8] is Calcium-dependent protein kinase 4 (Plasmodium falciparum (isolate 3D7)) (UniProt Q8IBS5). In words: PfCDPK4 kinase inhibitors, biochemical, TCAMS library (AID 1159588; cut-off not given, nearly all actives have IC50 up to about 0.91 µM). Particulars: recombinant PfCDPK4, Kinase-Glo ATP depletion luminescence.
Sequence of Calcium-dependent protein kinase 4 (Plasmodium falciparum (isolate 3D7)) (Q8IBS5 whole entry, looked up): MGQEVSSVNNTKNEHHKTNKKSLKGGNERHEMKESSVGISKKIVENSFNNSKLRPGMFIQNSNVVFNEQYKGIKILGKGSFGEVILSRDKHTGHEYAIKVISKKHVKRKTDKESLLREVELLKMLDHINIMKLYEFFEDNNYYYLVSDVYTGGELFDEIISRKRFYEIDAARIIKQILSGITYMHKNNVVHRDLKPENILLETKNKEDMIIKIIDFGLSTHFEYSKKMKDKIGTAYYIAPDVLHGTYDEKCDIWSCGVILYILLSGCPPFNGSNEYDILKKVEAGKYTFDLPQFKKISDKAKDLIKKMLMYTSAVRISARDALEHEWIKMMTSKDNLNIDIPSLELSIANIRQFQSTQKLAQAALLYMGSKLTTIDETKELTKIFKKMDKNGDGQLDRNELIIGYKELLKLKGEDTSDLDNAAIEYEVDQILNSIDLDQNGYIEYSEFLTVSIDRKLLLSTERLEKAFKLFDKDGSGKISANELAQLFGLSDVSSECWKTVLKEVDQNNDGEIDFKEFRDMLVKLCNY

Consider 20 compounds from PubChem BioAssay.

Molecules are shown by their SMILES. A number with no mark means an inactive call. For some of these results: Results with a measured potency or affinity are listed apart. Activity calls are given as the source filed them. Unless noted, how the calls were made is not given here.

Sequence of Protein kinase 7 (PK7), Plasmodium falciparum 3D7 (PF3D7_0213400) (Q7YTF7 1-343): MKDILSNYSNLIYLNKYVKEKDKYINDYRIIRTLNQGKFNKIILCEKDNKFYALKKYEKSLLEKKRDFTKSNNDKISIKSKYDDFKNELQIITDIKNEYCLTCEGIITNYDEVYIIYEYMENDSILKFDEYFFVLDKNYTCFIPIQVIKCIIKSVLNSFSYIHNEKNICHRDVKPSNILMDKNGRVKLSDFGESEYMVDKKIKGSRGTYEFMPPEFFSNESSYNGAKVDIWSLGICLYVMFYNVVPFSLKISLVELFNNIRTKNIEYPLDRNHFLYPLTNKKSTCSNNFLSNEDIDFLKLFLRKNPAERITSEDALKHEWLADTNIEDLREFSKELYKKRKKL

The inhibition is the relative decrease from the control value, in per cent. Consider `COc1cccc2c(NN=Cc3ccccc3Cl)cc(C)nc12`, for which the growth inhibition in assay [1] is 100% (active); in assay [4], 102% (active). Also, the figures for the inhibition in assay [2] and in assay [3] were 22% and -2%, respectively. The outcome in assay [5], in assay [6], in assay [7] and in assay [8] was inactive.
With `COCCN(CCOC)c1ncc(-c2ccsc2)c(-c2nc(C)c(C)s2)n1`, the growth inhibition in assay [1] is 63% (active); in assay [4], 96% (active). Besides, the values for the inhibition in assay [2] and in assay [3] were 1% and 5%, respectively. For the same compound, the result in assay [5], in assay [6], in assay [7] and in assay [8] was inactive.
On to `CCCCCCCc1c(C)[nH]c2cc(OC)ccc2c1=O`, for which the growth inhibition was 98% (active) in assay [1] and 99% (active) in assay [4]. For the same compound, the results for the inhibition in assay [2] and in assay [3] were 5% and -5%, respectively. Also, the outcome in assay [5], in assay [6], in assay [7] and in assay [8] was inactive.
With `FC(F)(F)c1ccc2nc(-c3ccc(-c4cccc(CNCC5CCCO5)c4)cc3)[nH]c2c1` (stereo not given), the growth inhibition in assay [1] is 100% (active); in assay [4] it was 101% (active). In addition, the inhibition was 36% in assay [2] and -5% in assay [3]. The outcome in assay [5], in assay [6], in assay [7] and in assay [8] was inactive.
Turning to `O=C(Nc1ccc(CN2CCN(S(=O)(=O)c3cccc(Cl)c3)CC2)cc1)c1cccs1`, the growth inhibition was 41% in assay [1] and 84% (active) in assay [4]. For the same compound, the inhibition in assay [2] is 9%; in assay [3] it was 0%. In addition, the result in assay [5], in assay [6], in assay [7] and in assay [8] was inactive.
Take `CC(C)C[C@H](NC(=O)OC(C)(C)C)C(=O)Nc1ccc(Cc2ccc(NC(=O)[C@H](CC(C)C)NC(=O)OC(C)(C)C)cc2)cc1`: the results for the growth inhibition in assay [1] and in assay [4] were 88% (active) and 94% (active), respectively. In addition, the inhibition in assay [2] was -5%; in assay [3], 0%. The outcome in assay [5], in assay [6], in assay [7] and in assay [8] was inactive.
Regarding `CCN(CCNc1nc(NCCc2cnc[nH]2)nc(N(CCC#N)Cc2ccccc2)n1)c1cccc(C)c1`, the growth inhibition in assay [1] was 92% (active); in assay [4], 101% (active). In addition, the inhibition was 13% in assay [2] and -3% in assay [3]. The result in assay [5], in assay [6], in assay [7] and in assay [8] was inactive.
As to `CCOC(=O)N1NC(=O)N(c2ccccc2)C1(c1ccccc1)c1ccccc1`, the growth inhibition was 82% (active) in assay [1] and 96% (active) in assay [4]. Moreover, the inhibition in assay [2] was 5%; in assay [3] it was 6%. Also, the result in assay [5], in assay [6], in assay [7] and in assay [8] was inactive.
On to `O=C(C=Cc1ccc(Cl)c(Cl)c1)NCCCCCN1CCC(CCNC(=O)c2sc3ccccc3c2Cl)CC1`, for which the growth inhibition was 6% in assay [1] and 88% (active) in assay [4]. For the same compound, the results for the inhibition in assay [2] and in assay [3] were 27% and -5%, respectively. For the same compound, the outcome in assay [5], in assay [6], in assay [7] and in assay [8] was inactive.
As to `c1cn(-c2ccc(CNc3nccc(Nc4ccc(OCCN5CCOCC5)cc4)n3)cc2)cn1`, the growth inhibition was 3% in assay [1] and 100% (active) in assay [4]. Moreover, the inhibition in assay [2] was 2%; in assay [3], -2%. In addition, the outcome in assay [5], in assay [6], in assay [7] and in assay [8] was inactive.
In the case of `CCCC(CNCc1ccccc1)CNc1cc(=O)c2ccccc2[nH]1` (stereo not given), the growth inhibition is 21% in assay [1] and 86% (active) in assay [4]. Besides, the figures for the inhibition in assay [2] and in assay [3] were 2% and 3%, respectively. For the same compound, the result in assay [5], in assay [6], in assay [7] and in assay [8] was inactive.
Turning to `O=C(NCc1ccc(F)cc1)c1cnc(N2CCN(c3ccncc3)CC2)c(Cl)c1`, the growth inhibition is 44% in assay [1] and 98% (active) in assay [4]. Also, the inhibition in assay [2] is 30%; in assay [3], 2%. The outcome in assay [5], in assay [6], in assay [7] and in assay [8] was inactive.
With `N#Cc1cccc(C(=O)Nc2cccc(-c3cccc(CN4CCNCC4)c3)c2)c1`, the growth inhibition in assay [1] is 10%; in assay [4], 89% (active). The inhibition in assay [2] is 37%; in assay [3], -3%. Moreover, the outcome in assay [5], in assay [6], in assay [7] and in assay [8] was inactive.
Consider `COc1ccc2nccc([C@@H](O)CN3CCC(NCCc4c[nH]c5ccccc45)CC3)c2c1`, for which the growth inhibition is 77% (active) in assay [1] and 98% (active) in assay [4]. Moreover, the inhibition in assay [2] was 0%; in assay [3] it was -7%. Further, the outcome in assay [5], in assay [6], in assay [7] and in assay [8] was inactive.
For the compound `NC(N)=Nc1ccc(OCCCCCOc2ccc(N=C(N)N)cc2Br)c(Br)c1`, the values for the growth inhibition in assay [1] and in assay [4] were 95% (active) and 92% (active), respectively. Besides, the inhibition was 27% in assay [2] and 0% in assay [3]. For the same compound, the outcome in assay [5], in assay [6], in assay [7] and in assay [8] was inactive.
On to `NC1CCCN(Cc2cccc(-c3ccc(-c4nc5ccccc5[nH]4)s3)c2)C1` (stereo not given), for which the growth inhibition in assay [1] is 88% (active); in assay [4] it was 98% (active). Besides, the inhibition in assay [2] was 21%; in assay [3], -2%. For the same compound, the result in assay [5], in assay [6], in assay [7] and in assay [8] was inactive.
`CCc1c[nH]c2c(N3CCCCC3=O)cc(C(=O)N[C@@H](Cc3ccccc3)[C@H](O)CNCc3cccc(OC)c3)cc12`: the growth inhibition was 99% (active) in assay [1] and 101% (active) in assay [4]. Besides, the inhibition was 8% in assay [2] and -1% in assay [3]. Besides, the outcome in assay [5], in assay [6], in assay [7] and in assay [8] was inactive.
As for `Cc1cccc2[nH]c(-c3ccc(-c4ccc(CN5CCCC(N)C5)cc4)s3)nc12` (stereo not given), the growth inhibition in assay [1] is 100% (active); in assay [4], 101% (active). Moreover, the inhibition in assay [2] was 29%; in assay [3], -9%. Besides, the result in assay [5], in assay [6], in assay [7] and in assay [8] was inactive.
For the compound `O=C(NC1CCN(Cc2ccccc2)CC1)c1cccc(Nc2nc(-c3ccccc3)cs2)c1`, the growth inhibition was 3% in assay [1] and 84% (active) in assay [4]. Further, the inhibition in assay [2] is 70% (active); in assay [3] it was 3%. For the same compound, the result in assay [5], in assay [6], in assay [7] and in assay [8] was inactive.
Consider `CCCCCOc1ccc(NC2=CC(=O)C(=O)c3ccccc32)cc1`, for which the growth inhibition in assay [1] was 96% (active); in assay [4], 99% (active). Moreover, the inhibition in assay [2] is 10%; in assay [3], -4%. Besides, the outcome in assay [5], in assay [6], in assay [7] and in assay [8] was inactive.
